The results in this text go back to PubChem BioAssay AID488922 (Johns Hopkins Ion Channel Center, 2010).

Out of some 310,000 compounds screened, about 3,800 (1.2%) were called active.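 The calls were made as follows: active = ratio B-score over 3 SD below the library mean, with starting fluorescence within 5 SD of its mean; inactive = the rest, inconclusive results apart.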 The sample as a whole holds a higher share of actives than the screen did.

The target in the assay is Potassium channel subfamily K member 9 (Homo sapiens) (UniProt Q9NPC2). Put plainly: KCNK9 potassium channel inhibitors, primary screen, HEK293 cells, thallium flux (AID 488922).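 As to B-score: negative B-score means less thallium flux so channel inhibition.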 Particulars: HEK293 KCNK9, FluxOR thallium flux fluorescence, at 10 µM; active compounds read low.
Chain of Potassium channel subfamily K member 9 (Homo sapiens) (Q9NPC2 whole entry, looked up): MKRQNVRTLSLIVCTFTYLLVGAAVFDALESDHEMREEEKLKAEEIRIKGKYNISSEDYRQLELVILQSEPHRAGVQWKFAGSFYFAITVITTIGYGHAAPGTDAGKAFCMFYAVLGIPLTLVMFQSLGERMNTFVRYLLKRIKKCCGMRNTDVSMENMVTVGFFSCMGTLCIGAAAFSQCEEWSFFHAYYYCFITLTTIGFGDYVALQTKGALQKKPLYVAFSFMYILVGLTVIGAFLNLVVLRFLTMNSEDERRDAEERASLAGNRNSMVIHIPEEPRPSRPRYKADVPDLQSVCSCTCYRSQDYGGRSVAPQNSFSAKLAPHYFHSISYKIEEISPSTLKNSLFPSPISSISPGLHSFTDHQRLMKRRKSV
As for `Cc1nc2ccccc2nc1N/N=C/c1ccc(O)cc1O`, the B-score entry was “inactive”. For the compound `COC(=O)c1c(NC(=O)C(=O)N2CCCCC2)sc2c1CC(C)(C)OC2`, the B-score result is “inactive”. Take `CC(C)(C)n1nnnc1C(c1ccc(F)cc1)N1CCN(Cc2ccc3c(c2)OCO3)CC1` (stereo not drawn): the B-score entry was “inactive”. In the case of `CC(C)CCNC(=O)C(C)N(C(=O)Cn1nnc(-c2ccc(F)cc2)n1)C1CCCC1` (stereo not drawn) it was -8.61 (active); in that of `CCCc1cc(=O)oc2cc(OCC(=O)Nc3ccc(CN4CCOCC4)cc3)c(Cl)cc12`, “inactive”. As for `COc1cccc(-c2coc3cc4oc(=O)c(CC(=O)O)c(C)c4cc23)c1`, the B-score entry is “inactive”. Turning to `Cc1ccc(NC(=O)CN2CCCCC2)c2c1CC(C)(C)O2`, the B-score result was “inactive”. As for `CCCCCn1c(=O)c(C(=O)OCC)c(Cl)c2ccccc21`, the B-score was -8.35 (active).

For the compound `CCC1(C)Cc2c(sc3nc(SC)[nH]c(=O)c23)CO1` (stereo not drawn), the B-score entry is “inactive”. To `Cc1cc(NC(=O)/C=C/C(=O)N(CC(=O)NC2CCCC2)c2ccc(F)cc2)no1` belongs “inactive”. For the compound `CCOc1ccc(C2c3[nH]c4ccccc4c3CCN2Cc2cccn2-c2ncccn2)cc1` (stereo not drawn), the B-score was -9.89 (active). Consider `COc1ccc(Nc2ncnc3sc(-c4ccccc4)cc23)c(OC)c1`, for which the B-score is -9.69 (active).

`COc1ccc(-c2[nH]ncc2/C=N/NC(=O)c2cc(Br)ccc2O)c(OC)c1`: the B-score entry was “inactive”. As for `O=C(CSc1ncn[nH]1)Nc1nc(-c2cccc([N+](=O)[O-])c2)cs1`, the B-score entry was “inactive”. Regarding `O=C(Nc1ccc(S(=O)(=O)Nc2ccccn2)cc1)c1ccccc1`, the B-score result is “inactive”. Turning to `Cc1c(C(=O)N2CC(C)OC(C)C2)sc2nc(-c3ccccc3)cn12` (stereo not drawn), the B-score result is “inactive”.

Turning to `C=CCn1c(SCC(=O)NC)nnc1C12CC3CC(CC(C3)C1)C2`, the B-score entry was “inactive”.

`CCOC(=O)C(=Cc1ccccc1OC)C(=O)OCC`: the B-score entry was “inactive”. Turning to `O=C(/C=C/c1cccc([N+](=O)[O-])c1)N1CCN(Cc2ccccc2)CC1`, the B-score result is “inactive”. Regarding `COc1cccc(CNCCc2c[nH]c3ccccc23)c1OCc1ccccc1F`, the B-score was -8.25 (active). On to `CCC1CCCCN1C(=S)Nc1ccc(C(C)=O)cc1` (stereo not drawn), for which the B-score result is “inactive”.

Regarding `COCCNC(=O)Cn1cc(C(=O)c2cccs2)c2ccccc21`, the B-score result was “inactive”. To `O=C(COC(=O)c1cccs1)NCc1cccs1` belongs “inactive”; to `COc1ccccc1C(=O)NN1C(=O)C2C3C=CC(O3)C2C1=O` (stereo not drawn), “inactive”.

Turning to `CC12CCC(C(=O)N(c3cccc(Cl)c3)C1=O)C2(C)C` (stereo not drawn), the B-score entry was “inactive”. In the case of `O=C(/C=C/NNC(=O)c1cccc(Br)c1)c1ccccc1` it was -12.9 (active); in that of `COc1ccc(-c2nnn(CC(=O)N(CCO)C(C(=O)NC3CCCC3)c3ccc(F)cc3)n2)cc1` (stereo not drawn), “inactive”. Turning to `CC(CC(=O)O)CC(=O)NNC(=O)c1cccc(Br)c1` (stereo not drawn), the B-score entry is “inactive”. Take `COc1ccccc1-c1n[nH]c2c1[C@H](C)CC[C@H]2C(C)C`: the B-score was -6.66 (active).

On to `Cc1noc(C)c1/C=N/Nc1ccc2ccccc2n1`, for which the B-score entry was “inactive”. On to `CCN(C(=O)COC(=O)c1cc(NS(=O)(=O)c2ccc(Cl)c([N+](=O)[O-])c2)ccc1O)C1CCCCC1`, for which the B-score entry is “inactive”. In the case of `Cc1ccc(CSc2nsc(C)c2C#N)cc1`, the B-score entry was “inactive”.

On to `CCCCC(=O)Nc1ccccc1N1CCN(c2ccc(F)cc2)CC1`, for which the B-score was -13.2 (active). To `COc1ccc(C(=O)N(Cc2ccc(N(C)C)cc2)C2CCS(=O)(=O)C2)cc1` (stereo not drawn) belongs “inactive”; to `Cc1ccc(S(=O)(=O)N2CCC(C(=O)NCCC3=CCCCC3)CC2)cc1C`, “inactive”; to `C/C=N/NC(=O)CCCC(=O)N/N=C/C`, “inactive”.

Take `Cn1c(=O)n(C)c2cc(C(=O)Nc3ccc(Br)cc3)ccc21`: the B-score entry is “inactive”. For the compound `CCOC(=O)C1CCCN(S(=O)(=O)c2ccc(-n3cnnn3)c(C)c2)C1` (stereo not drawn), the B-score entry is “inactive”. On to `CCCn1c(C(O)c2cc(OC)ccc2OC)nc2ccccc21` (stereo not drawn), for which the B-score result is “inactive”.

Turning to `CC1CCC2(CC1)NC(=O)N(CC(=O)c1cccn1C)C2=O` (stereo not drawn), the B-score result is “inactive”. In the case of `Cc1cc([N+](=O)[O-])ccc1NC1CCCC1` it was “inactive”; in that of `Cc1ccc(C2NC(C(=O)O)CS2)cc1` (stereo not drawn), “inactive”.

With `Cc1cccc(C)c1NC(=S)N(Cc1cccnc1)Cc1ccccc1Cl`, the B-score entry is “inactive”. As to `COc1cc(OC)cc(-c2cc3nc(C4CCN(C(=O)OC(C)(C)C)CC4)cc(=O)n3[nH]2)c1`, the B-score result was “inactive”. As for `CC(=O)Nc1ccc(SCC(=O)Nc2ccccc2Oc2ccccc2)cc1`, the B-score entry is “inactive”.

With `COc1cccc(-c2cnc(OC(C)(C)C)nc2OC(C)(C)C)c1`, the B-score is -8.72 (active).

As for `CN(C(=O)c1cccc(OC2CCN(S(=O)(=O)N(C)C)CC2)c1)C1CCOC1` (stereo not drawn), the B-score entry was “inactive”.

As to `CN(Cc1c(F)cccc1Cl)C(=O)CNC(=O)c1ccc2c(c1)OCO2`, the B-score result is “inactive”. Turning to `CCOc1ccc(OCC(=O)Nc2c3c(nn2C(C)(C)C)CS(=O)(=O)C3)cc1`, the B-score result is “inactive”. With `CCCn1c(CCNc2nc(-c3ccc(OC)cc3)cs2)nc2ccccc21`, the B-score result was “inactive”. Take `Cc1ccccc1NC(=O)Nc1ccccc1N1CCCCC1`: the B-score result was “inactive”.

For the compound `O=C(CNC(=O)c1cccnc1)N/N=C/c1cc(Br)c(O)c(Br)c1`, the B-score entry is “inactive”. To `CC(C)(C)SCCSC1=CC(=O)CC(c2ccccc2)C1` (stereo not drawn) belongs “inactive”; to `CCCCCCCCC(=O)NCCOc1ccccc1`, “inactive”.

As for `Cc1ccc(C(=O)NC2CCN(C(=O)Nc3ccc(F)cc3)CC2)cc1`, the B-score entry was “inactive”.

Turning to `CCOC(=O)CSc1nc2c(c(=O)n(C)c(=O)n2C)n1Cc1ccccc1F`, the B-score result was “inactive”. To `O=C(Cn1cc(C(=O)c2cccs2)c2ccccc21)NCc1cccs1` belongs -13.5 (active); to `O=C(Cc1ccccc1)NCc1ccc(F)cc1`, “inactive”. `COc1ccc(OC)c(C(=O)c2coc3ccc(OC)cc23)c1`: the B-score was -15 (active). Regarding `CCN(c1ccccc1)S(=O)(=O)c1cc2c(cc1C)n(C)c(=O)c(=O)n2C`, the B-score entry was “inactive”. In the case of `CC(=O)N1CCN(c2ccccc2NC(=S)NC(=O)c2cc3ccccc3o2)CC1`, the B-score entry was “inactive”. In the case of `COc1ccc2c(c1)C(c1cccs1)=NNC(c1cccnc1)=N2` it was -13 (active); in that of `O=S(=O)(Cc1noc(-c2ccc(OC(F)(F)F)cc2)n1)c1ccc(F)cc1`, “inactive”.

On to `O=C1/C(=C/c2cccs2)CCC1C1CCCC1` (stereo not drawn), for which the B-score result was “inactive”. Regarding `Cc1ccc(C2=NN(C)c3nc4ccccc4n3C2)cc1`, the B-score is -8.17 (active). `CC1CCN(C(=O)c2ccc(CSc3ccc(Cl)cc3)cc2)CC1`: the B-score was -8.16 (active). In the case of `COc1ccccc1CC(=O)NCCc1c[nH]c2ccccc12` it was “inactive”; in that of `CCOc1ccccc1N1CCN(C(=S)Nc2ccc(S(N)(=O)=O)cc2)CC1`, “inactive”.
